A selection: hits, their analogues and other compounds. The true share with any hit is near 19%.
DT40 TDP1 CPT: qHTS for Inhibitors of human tyrosyl-DNA phosphodiesterase 1 (TDP1): qHTS in cells in presence of CPT; hit rate 12% among 420,000; chicken DT40 Tdp1-/-;hTDP1 cells + 20 nM CPT, ATP luminescence, 48 h; AID 686979, 2013; Potency, µM (titrated, usually from 46.2 µM), usual class: inhibitors; also: nearly all actives have a fitted effect of over 55% in size
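Chicken DT40 Tdp1-/- cells stably complemented with human TDP1 were seeded at 400 cells/well in medium containing 20 nM camptothecin, exposed to pin-transferred compounds, and grown at 37 °C for at least 48 hr. Viability was read as ATP luminescence.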
S-ASM inh: Inhibitors of Secretory Acid Sphingomyelinase (S-ASM): qHTS | Sphingomyelin phosphodiesterase (Homo sapiens), P17405 | placental ASM, HMU-PC fluorogenic substrate, 60 min | Potency, µM (top dose mostly 57.5 µM), hits mostly inhibitors | hit rate 0.006% among 340,000
Target sequence (P17405 47-631 limits assumed): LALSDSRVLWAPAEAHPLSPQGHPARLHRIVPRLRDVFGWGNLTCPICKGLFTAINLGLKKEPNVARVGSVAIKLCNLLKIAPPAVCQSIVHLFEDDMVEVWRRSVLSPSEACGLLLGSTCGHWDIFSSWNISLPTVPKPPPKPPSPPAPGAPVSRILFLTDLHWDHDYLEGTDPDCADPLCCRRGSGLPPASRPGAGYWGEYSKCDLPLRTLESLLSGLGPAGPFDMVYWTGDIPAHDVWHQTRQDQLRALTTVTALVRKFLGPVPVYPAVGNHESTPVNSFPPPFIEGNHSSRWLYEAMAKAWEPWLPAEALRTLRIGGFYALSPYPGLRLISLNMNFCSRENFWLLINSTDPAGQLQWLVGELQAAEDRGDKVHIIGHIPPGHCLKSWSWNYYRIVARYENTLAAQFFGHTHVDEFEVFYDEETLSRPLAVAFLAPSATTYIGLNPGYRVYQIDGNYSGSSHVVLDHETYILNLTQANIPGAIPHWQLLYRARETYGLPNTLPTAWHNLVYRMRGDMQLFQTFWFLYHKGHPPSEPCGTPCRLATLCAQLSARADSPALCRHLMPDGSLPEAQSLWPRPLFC
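qHTS format. ASM enzyme prepared from human placenta hydrolyses the fluorogenic substrate HMU-PC0 (9 uM final) over 60 min at 37 °C after a 10 min compound preincubation.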
IL1B secr inh: qHTS for Inhibitors of Inflammasome Signaling: IL-1-beta AlphaLISA Primary Screen. THP-1 LPS/ATP IL-1B secretion, AlphaLISA, 16 h; hits give low values. activity change, % at 57.5 µM. hit rate 4.7% among 360,000; in the data active = activity change below about -50%; inconclusive = mostly about -30% to -49%
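Secreted IL-1B measured by AlphaLISA bead assay after 16 h compound exposure of THP-1 cells; compounds (final up to 57.5 uM) added 1 h before LPS (250 ng/mL) and ATP (1.25 mM) stimulation; lower signal means less secretion.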
DT40 TDP1 no CPT: qHTS for Inhibitors of human tyrosyl-DNA phosphodiesterase 1 (TDP1): qHTS in cells in absence of CPT | hit rate 15% among 420,000 | DT40 Tdp1-/- hTDP1 cells, no CPT, ATP luminescence, 48 h | AID 686978, 2013 | Potency, µM (titrated, usually from 46.2 µM), hits mostly inhibitors; also: nearly all actives have a fitted effect of over 55% in size
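A cellular qHTS used chicken DT40 cells lacking endogenous Tdp1 but carrying stably transfected human TDP1. Compounds were applied without camptothecin, and cell growth kinetics were judged by ATP-dependent luminescence after ≥48 hr.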
HepG2 tox: qHTS for Inhibitors of TGF-b: Cytotox Counterscreen; HepG2 CAGA-GFP viability, ATP luminescence, 18 h; hit rate 0.76% among 410,000; Potency, µM (titrated, usually from 46.1 µM), hits mostly cytotoxic
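CellTiter-Glo luminescence gave cytotoxicity after 18 hours at 37 degrees C. The cells were HepG2 CAGA-GFP in 1% FBS DMEM, stimulated with 500 pg/mL TGF-beta after compound addition. %Activity was normalised to no-cell wells (complete cell-killing) and DMSO (no toxicity), and curves were fitted and classified.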
TGFb inhibitor: qHTS for Inhibitors of TGF-b; HepG2 CAGA-GFP TGF-b/SMAD3 reporter, GFP fluorescence, 18 h; TGF-beta stimulated, 500 pg/mL final; hit rate 1.2% among 410,000; Potency, µM (titrated, usually from 46.1 µM), hits mostly inhibitors; also: nearly all actives have a fitted effect of over 65% in size
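HEPG2 CAGA-GFP reporter cells (1000/well, DMEM with 1% FBS) received compounds, then recombinant TGF-beta at 500 pg/mL final for 18 hours at 37 degrees C. Per-cell GFP summed per well was normalised to unstimulated and stimulated DMSO controls before curve fitting.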
Numbers stand for hits; [ ] = remark or other dose. Unless noted, calls follow the shape of the dose curve; as a rule, active = well fitted curve in the direction sought with a large enough effect; inconclusive = small, poorly fitted or top-dose-only effect, or another doubt; inactive = no such curve, though single readings can be large; an effect the other way counts as inactive or inconclusive.

COc1cccc(-c2c(C(=O)O)cc(O)c3ccc(OC)cc23)c1 was read as DT40 TDP1 CPT inactive, S-ASM inh inactive, IL1B secr inh inactive, DT40 TDP1 no CPT inactive, HepG2 tox inactive and TGFb inhibitor inactive.
For CCOc1ccc(NC(=O)CC2C(=O)N(c3ccc(F)cc3)C(=O)N2Cc2ccc(OC)c(OC)c2)cc1 (configuration not stated) the results were DT40 TDP1 CPT inactive, DT40 TDP1 no CPT inconclusive, HepG2 tox inactive and TGFb inhibitor inconclusive.
For COC(=O)[C@]12CCCCC=C1N(CCC1=CCCCC1)C(=O)[C@H](CC(=O)NCc1ccc(OC)c(OC)c1)C2 the results were DT40 TDP1 CPT inconclusive, IL1B secr inh inactive and DT40 TDP1 no CPT inconclusive.
For CC1CC2C3CCC4=CC(=O)C=C[C@@]4(C)[C@]3(F)C(O)C[C@]2(C)[C@]1(O)C(=O)CO (some centres not stated) the results were DT40 TDP1 CPT inconclusive and DT40 TDP1 no CPT inactive.
For Cc1ccc2oc3c(c(=O)c2c1)C(c1ccc(F)cc1)N(c1nc(C)c(C)s1)C3=O (configuration not stated) the results were DT40 TDP1 CPT inactive, DT40 TDP1 no CPT inactive, HepG2 tox inactive and TGFb inhibitor inconclusive.
For Cc1cnc(-n2ncc(C(=O)N(C)C3CCOC3)c2-c2cccs2)nc1-c1ccc(F)cc1 (configuration not stated) the results were DT40 TDP1 CPT inactive[9.04 µM] and DT40 TDP1 no CPT inactive.
O=C(NC1CCCCC1)C(c1ccc(-c2ccccc2)cc1)n1c(=O)c(-c2ccco2)nc2ccccc21 (configuration not stated) was read as DT40 TDP1 CPT inconclusive, IL1B secr inh inactive and DT40 TDP1 no CPT 14.6µM.
For CCOc1ccc(CCNC(=O)c2cc3c(=O)[nH]c4ccc(C)cc4c3s2)cc1OCC the results were DT40 TDP1 CPT 4.11µM, DT40 TDP1 no CPT 18.4µM, HepG2 tox inactive and TGFb inhibitor inconclusive.
`CCOC(=O)c1cccc(NC(=O)CCc2c(C)nc3c4cccnc4nn3c2C)c1` gave DT40 TDP1 CPT inconclusive, DT40 TDP1 no CPT inactive, HepG2 tox inactive and TGFb inhibitor inactive.
Screening Cn1c(-c2ccc3nc(N)sc3c2)nc2cc(N)ccc21 returned DT40 TDP1 CPT inconclusive, S-ASM inh inactive, IL1B secr inh inactive, DT40 TDP1 no CPT 23µM, HepG2 tox inactive and TGFb inhibitor inactive.
For CCN(CC)c1ccc(NC(=O)C2CCCC2)cc1 the results were DT40 TDP1 CPT inconclusive, S-ASM inh inactive, IL1B secr inh inactive, DT40 TDP1 no CPT inconclusive, HepG2 tox inactive and TGFb inhibitor inactive.
Screening CCCN1C2CCCC1CC(NC(=O)Nc1ccc(C(C)C)cc1)C2 (configuration not stated) returned DT40 TDP1 CPT 23µM, S-ASM inh inactive, IL1B secr inh inactive, DT40 TDP1 no CPT inconclusive, HepG2 tox inactive and TGFb inhibitor inactive.
For CN1CCN(CCOC2Cc3ccccc3Sc3ccc(Cl)cc32)CC1 (configuration not stated) the results were DT40 TDP1 CPT inconclusive, S-ASM inh inactive, IL1B secr inh -71, DT40 TDP1 no CPT 21µM, HepG2 tox inactive and TGFb inhibitor inconclusive.
Cn1cccc1C(=O)N1CCN(c2cccc(C(F)(F)F)c2)CC1 was read as DT40 TDP1 CPT inconclusive, S-ASM inh inactive, IL1B secr inh inactive, DT40 TDP1 no CPT inconclusive, HepG2 tox inactive and TGFb inhibitor inactive.
CCOc1ccc(/C=N/NC(=O)Cc2ccccc2)cc1CN1CC2CC(C1)c1cccc(=O)n1C2 (configuration not stated) was read as DT40 TDP1 CPT inconclusive, S-ASM inh inactive, IL1B secr inh -104, DT40 TDP1 no CPT 21µM, HepG2 tox inactive and TGFb inhibitor inactive.
For CCCS(=O)(=O)Nc1cc(-c2cn3cccc(C)c3n2)ccc1C the results were DT40 TDP1 CPT inconclusive, DT40 TDP1 no CPT 18µM, HepG2 tox inactive and TGFb inhibitor inactive.
For COc1ccc(/C=C/C(=O)c2ccc3c(c2)OCCO3)cc1[N+](=O)[O-] the results were DT40 TDP1 CPT inconclusive, S-ASM inh inactive, IL1B secr inh -55.1, DT40 TDP1 no CPT 14.6µM, HepG2 tox inactive and TGFb inhibitor inconclusive.
Cc1ccc(/C=C/C(=O)Nc2cccc3cccnc23)o1 was read as DT40 TDP1 CPT 12µM, S-ASM inh inactive, IL1B secr inh inactive, DT40 TDP1 no CPT 12µM, HepG2 tox inactive and TGFb inhibitor inactive.
Screening CCOc1ccc(/C=N/NC2=NCCCCC2)cc1 returned DT40 TDP1 CPT inactive, S-ASM inh inactive, IL1B secr inh inactive, DT40 TDP1 no CPT inactive, HepG2 tox inactive and TGFb inhibitor inactive.
Screening N#Cc1cnc(Oc2ccc(Cl)cc2)nc1N returned DT40 TDP1 CPT inactive, S-ASM inh inactive, IL1B secr inh inactive, DT40 TDP1 no CPT inactive, HepG2 tox inactive and TGFb inhibitor inactive.
`CC(=O)SC(C[N+](=O)[O-])c1cn(C(C)=O)c2ccccc12` (configuration not stated) gave DT40 TDP1 CPT 4.6µM, S-ASM inh inactive, IL1B secr inh -82, DT40 TDP1 no CPT 2.9µM, HepG2 tox inactive and TGFb inhibitor inconclusive.
For COc1cccc(-n2nnnc2SCC(=O)Nc2ccc(OC)cc2OC)c1 the results were DT40 TDP1 CPT inactive, S-ASM inh inactive, IL1B secr inh inactive, DT40 TDP1 no CPT inactive, HepG2 tox inactive and TGFb inhibitor inactive.
For Cc1ccc(-c2noc(-c3ccccc3C(=O)NCc3ccco3)n2)cc1 the results were DT40 TDP1 CPT inconclusive, S-ASM inh inactive, IL1B secr inh inactive, DT40 TDP1 no CPT inconclusive, HepG2 tox inactive and TGFb inhibitor inactive.
C#CCN(C[C@@H]1[C@@H](OC(=O)NCc2ccccc2F)[C@@H](OC(=O)NCc2ccccc2F)Cn2c(=O)n(CCCCCC)c(=O)n21)S(=O)(=O)c1ccc(C)cc1 was read as DT40 TDP1 CPT inconclusive, IL1B secr inh inconclusive, DT40 TDP1 no CPT 11.6µM, HepG2 tox inactive and TGFb inhibitor inactive.
Screening CCCc1cnc(Nc2nc(C(N)Cc3ccc(C(F)(F)F)cc3)cs2)nc1 (configuration not stated) returned DT40 TDP1 CPT inconclusive, IL1B secr inh inconclusive, DT40 TDP1 no CPT 21µM, HepG2 tox 11µM and TGFb inhibitor inconclusive.

Screening data as filed in PubChem.
